Bioassay records (PubChem BioAssay)
Hits are enriched below; roughly 2.5% of the tested compounds scored in any of these assays.
HSF-1 act: increases HSF-1 driven luciferase reporter signal; NIH3T3-HGL HSF-1 luciferase reporter, MG132, 8 h; 100% = twice DMSO control signal; activation, % at 9 µM; 1.7% of 300,000 active; AID 504408;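 active = mean replicate activation of at least 50% with a set share of replicates each reaching 50%; inconclusive = only one of those two conditions met; inactive = mean below 50% and too few replicates reaching it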
NPR1 activator: GC-A (human) enzyme activation. P16066. HEK293 GC-A cells, cGMP TR-FRET, EC30 ANP; 0% at EC30 ANP, 100% saturating ANP. activation, % at 10 µM. 0.14% of 370,000 active. AID 1671463; in the data active = activation above about 40%
Target sequence (P16066 whole entry, looked up): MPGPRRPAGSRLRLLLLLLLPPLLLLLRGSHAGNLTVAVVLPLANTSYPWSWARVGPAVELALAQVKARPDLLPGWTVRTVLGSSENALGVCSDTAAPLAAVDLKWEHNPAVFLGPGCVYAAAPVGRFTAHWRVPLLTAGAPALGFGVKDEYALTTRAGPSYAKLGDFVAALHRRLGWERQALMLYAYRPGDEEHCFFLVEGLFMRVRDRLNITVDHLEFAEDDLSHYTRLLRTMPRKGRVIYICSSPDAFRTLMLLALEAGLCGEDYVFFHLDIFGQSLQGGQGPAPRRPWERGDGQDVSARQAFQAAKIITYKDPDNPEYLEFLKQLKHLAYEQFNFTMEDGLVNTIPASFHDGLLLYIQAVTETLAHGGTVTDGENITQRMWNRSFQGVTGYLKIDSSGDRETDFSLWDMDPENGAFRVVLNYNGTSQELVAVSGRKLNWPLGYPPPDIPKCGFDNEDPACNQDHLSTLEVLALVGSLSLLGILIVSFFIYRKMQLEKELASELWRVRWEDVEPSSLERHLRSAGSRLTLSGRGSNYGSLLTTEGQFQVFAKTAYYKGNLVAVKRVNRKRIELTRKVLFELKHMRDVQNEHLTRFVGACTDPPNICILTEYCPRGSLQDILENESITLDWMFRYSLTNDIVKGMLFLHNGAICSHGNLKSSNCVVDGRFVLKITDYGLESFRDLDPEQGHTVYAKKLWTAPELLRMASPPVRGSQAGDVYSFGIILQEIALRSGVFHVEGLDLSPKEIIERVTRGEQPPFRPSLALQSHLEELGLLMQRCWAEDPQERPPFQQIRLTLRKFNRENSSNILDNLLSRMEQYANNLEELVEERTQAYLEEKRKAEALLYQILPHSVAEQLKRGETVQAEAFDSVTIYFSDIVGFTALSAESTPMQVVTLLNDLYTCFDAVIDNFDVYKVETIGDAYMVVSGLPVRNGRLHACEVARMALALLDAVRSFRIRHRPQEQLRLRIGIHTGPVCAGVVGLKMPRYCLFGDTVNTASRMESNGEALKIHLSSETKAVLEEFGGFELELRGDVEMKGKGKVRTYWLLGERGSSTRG
HSF1 inh: HSF1 inhibition. NIH3T3-HGL HSE-luciferase, MG132-induced, luminescence 8 h; active compounds read low. activity change, negative = inhibition, % at 7.5 µM (by protocol). 0.77% of 300,000 active. AID 2098;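 active = more than half of replicate wells show activity change below -50%, luminescence cut by over half; inconclusive = some wells, but at most half, below -50%; inactive = no replicate well below -50%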;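 also: luciferase reports HSF-1 transcriptional activity via heat shock element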
Dyrk1A ADPGlo: inhibitors of rat Dyrk1A kinase | AID 504441 | ADP-Glo luminescence, NFATc1 peptide | 0.43% of 310,000 active | inhibition, % at 12.5 µM | Q63470; in the data active = inhibition above about 50%
aDG glyco act: increases alpha dystroglycan glycosylation. Pro5-aDG cells, alpha-DG glycosylation AlphaScreen (IIH6); 0% Pro5, 100% B10-LARGE cell signal. activation, % at 10 µM. 0.22% of 360,000 active. AID 624168;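 active = activation of at least 8% versus controls, or a plate z-score of at least 8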;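 also: Pro5 are CHO cells carrying HIG-tagged alpha-DG that lacks glycosylation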
GC-B act: GC-B (human) receptor activation | HEK293-GC-B cells, CNP EC30, cGMP TR-FRET; 0% at EC30 CNP, 100% saturating CNP | activation, % at 10 µM | 0.11% of 370,000 active;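 active = activation at 10 µM reaching about 35% in either raw or pattern-adjusted values, limit read from the data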
ADP-Glo artifact: ADP-Glo luciferase interference, Dyrk1A counter-screen; shares compounds with Dyrk1A ADPGlo; ADP-Glo luciferase artifact assay, no Dyrk1A, luminescence; AC50, µM (top dose mostly 12 µM); 1,300 tested, under 10 active; AID 588348;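 active = fitted half-maximal dose AC50 no more than ten times the top valid tested dose, with luminescence dropping as dose rises; inconclusive = poor fit, or flat fit with 30 to 70% inhibition; inactive = the rest, signal increases included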
Large screens that a line does not name were inactive (follow-up assays come after a bar, where shown).

COc1ccc(-c2[nH]ncc2-c2ccc3c(c2)OCCO3)c(O)c1	Dyrk1A ADPGlo 60.4 | ADP-Glo artifact inactive
C[C@H](CO)N1C[C@H](C)[C@@H](CN(C)Cc2ccc3c(c2)OCO3)Oc2c(NC(=O)Cc3ccccc3)cccc2C1=O	none (no result: HSF-1 act, HSF1 inh)
CCOC(=O)[C@@H]1[C@H]2COc3ccccc3[C@@H]2N2C(=O)N(c3ccccc3)C(=O)[C@@]12C	none (no result: NPR1 activator, GC-B act)
CCc1ccc(C(=O)NC(CCSC)C(=O)OC)cc1 (stereo unspecified)	HSF1 inh -81 (no result: Dyrk1A ADPGlo)
Fc1ccc2[nH]c3c(N4CCN(c5ccccc5)CC4)ncnc3c2c1	none
O=C(NCc1cccnc1)Nc1ccc(Cl)c(Cl)c1	none
Cc1ccc(S(=O)(=O)CCC(=O)NCc2ccc(Cl)cc2)cc1	none
O=c1c2ccccc2nc(SCc2cn3ccsc3n2)n1-c1ccccc1F	none
COC(=O)CSc1nc(N)c(C#N)c(C(C)C)c1C#N	Dyrk1A ADPGlo 50 | ADP-Glo artifact inactive
Cc1ccsc1C(=O)NNC(=O)C1CCCCC1C(=O)O (stereo unspecified)	none
O=C1OCc2cccc3cccc1c23	Dyrk1A ADPGlo 51.0 | ADP-Glo artifact inactive
O=c1c(O[C@@H]2O[C@H](CO)C(O)C2O)c(-c2ccc(O)c(O)c2)oc2cc(O)cc(O)c12 (stereo partly specified)	Dyrk1A ADPGlo 64 (no result: HSF-1 act, NPR1 activator, HSF1 inh, GC-B act) | ADP-Glo artifact inactive
O=C(CC(SCCO)c1ccc2c(c1)OCO2)c1ccco1 (stereo unspecified)	Dyrk1A ADPGlo 84 | ADP-Glo artifact inactive
c1cncc(-c2ccc3ncnc(NCc4ccc5c(c4)OCO5)c3c2)c1	none (no result: HSF-1 act, HSF1 inh, Dyrk1A ADPGlo)
c1csc(-c2ccc3ccccc3n2)c1	none
COc1cccc(-c2cc(NC=O)c3ncc(-c4cccc(C(=O)NCCN(C)C)c4)n3c2)c1	none (no result: HSF-1 act, HSF1 inh, Dyrk1A ADPGlo)
Cn1c(SCC(=O)NNC(=O)Cc2ccccc2)nnc1-c1ccccc1	none
O=[N+]([O-])c1cccc(N/N=C/c2cccc(O)c2O)c1	HSF-1 act 65 (no result: Dyrk1A ADPGlo)
CCN1C(=O)c2cccc3c(S(=O)(=O)Nc4ccncc4)ccc1c23	none (no result: NPR1 activator, GC-B act)
CCC(C)[C@H]1CNCCN1CCc1cccc2ccccc12 (stereo partly specified)	Dyrk1A ADPGlo 51 | ADP-Glo artifact inactive
S=C(Nc1ccc(Cl)cc1)Nc1ccc2cn[nH]c2c1	none
Cc1cc(N2CCC(C)CC2)nc2cccc(O)c12	Dyrk1A ADPGlo 50.7 | ADP-Glo artifact inactive
CCN(C(=O)COn1nnc2ccc(S(=O)(=O)N(C)C)cc21)C1CCS(=O)(=O)C1 (stereo unspecified)	none (no result: HSF-1 act, HSF1 inh)
CC(C)NC(=O)c1ccc2nc([C@@H]3O[C@H](CO)[C@H](O)[C@H](O)[C@H]3O)[nH]c2c1	none (no result: HSF-1 act, HSF1 inh, Dyrk1A ADPGlo)
O=C1C2C3C=CC(CC3)C2C(=O)N1c1cccc(C(F)(F)F)c1 (stereo unspecified)	none
Nc1cc2c(cc1[N+](=O)[O-])-c1ccccc1C2=NO	Dyrk1A ADPGlo 79.8 (no result: HSF-1 act, HSF1 inh) | ADP-Glo artifact inactive
CSC1=NSC2=NC(=O)/C(=C/c3coc4ccc(O)cc4c3=O)C(=N)N12	Dyrk1A ADPGlo 86.9 | ADP-Glo artifact inactive
O=C(N/N=C/c1cccc([N+](=O)[O-])c1)c1ccc(Br)cc1	none
COC(=O)C[C@H]1C=C[C@@H](NS(=O)(=O)c2ccccc2)[C@@H](CO)O1	none (no result: HSF-1 act, HSF1 inh, Dyrk1A ADPGlo)
O=C(N=C1SC2CS(=O)(=O)CC2N1Cc1ccccc1Cl)C1CCCO1 (stereo unspecified)	none
CC(C)CN(C(=O)CSc1ncnc2ccccc12)C1CCS(=O)(=O)C1 (stereo unspecified)	none (no result: HSF-1 act, HSF1 inh)
N#Cc1c(C(F)(F)F)cc(-c2cccc(Cl)c2)[nH]c1=O	Dyrk1A ADPGlo 54.2 | ADP-Glo artifact inactive
COc1cc(/C=C2/C(=N)N3C(SC)=NSC3=NC2=O)ccc1OC(=O)c1ccco1	Dyrk1A ADPGlo 57.6 | ADP-Glo artifact inactive
Cc1cccc(Nc2nc(N)c([N+](=O)[O-])c(N3CCC(C)CC3)n2)c1	Dyrk1A ADPGlo 50 | ADP-Glo artifact inactive
CCN(CC)CCn1c2ccccc2c(=O)c2c(O)ccc(O)c21	Dyrk1A ADPGlo 85 (no result: HSF-1 act, HSF1 inh) | ADP-Glo artifact inactive
O=C(Nc1cccc(C(F)(F)F)c1)C1C2CC3OC(=O)C1C3C2 (stereo unspecified)	none
N#CCC(=O)N/N=C/c1coc2ccccc2c1=O	none
CCCNC(=O)c1nnsc1S(=O)(=O)c1ccc(Cl)cc1	none (no result: HSF-1 act, HSF1 inh)
CCc1ccc(Oc2c(Cl)cnn(-c3ccc(C)cc3)c2=O)cc1	none (no result: HSF-1 act, HSF1 inh, Dyrk1A ADPGlo, aDG glyco act)
O=S(=O)(O)c1cccc(N=Nc2c(O)ccc3ccccc23)c1	Dyrk1A ADPGlo 74.2 | ADP-Glo artifact inactive
COc1cccc(-n2nc(C(N)=O)c(O)cc2=O)c1	none
O=C(O)COc1ccc(/C=C/c2ccc3cccc([N+](=O)[O-])c3n2)cc1	Dyrk1A ADPGlo 66 | ADP-Glo artifact inactive
COc1ccc2c(c1)CCc1cn3nc(C)cc3nc1-2	Dyrk1A ADPGlo 81 | ADP-Glo artifact inactive
Cc1cc(C)n2cc(CSc3ccc(Cl)cc3)nc2n1	none
CC(=O)Nc1ccc(SCc2ncc(-c3ccccc3)o2)cc1	Dyrk1A ADPGlo 64 | ADP-Glo artifact inactive
Cc1ccccc1C(=O)NNC(=O)CCCCC(=O)NNC(=O)c1ccccc1C	Dyrk1A ADPGlo 66 | ADP-Glo artifact inactive
COC(=O)c1cccc2c1-c1ccccc1/C2=N/O	Dyrk1A ADPGlo 57 | ADP-Glo artifact inactive
C[C@@H]1C=C(C(=O)NCc2nc3ccccc3[nH]2)O[C@H](OCCCCO)C1	Dyrk1A ADPGlo 51.3 | ADP-Glo artifact inactive
Cc1ccccc1NC(=O)CSc1[nH]c(=O)cc(C)c1C#N	Dyrk1A ADPGlo 58 | ADP-Glo artifact inactive
COc1cc(/C=C2/SC(=O)NC2=O)ccc1Oc1ccc([N+](=O)[O-])cc1[N+](=O)[O-]	Dyrk1A ADPGlo 79.6 (no result: HSF-1 act, HSF1 inh) | ADP-Glo artifact inactive
Cn1c2ccccc2c(=O)c2ccc(C#CC3(N)CCCCC3)cc21	Dyrk1A ADPGlo 58.4 | ADP-Glo artifact inactive
O=C1/C(=C/c2ccc(O)c(O)c2)Oc2cc(O)ccc21	Dyrk1A ADPGlo 68 (no result: HSF-1 act, HSF1 inh) | ADP-Glo artifact inactive
COc1ccccc1NC(=S)NNC(=S)Nc1ccc(OC(F)F)cc1	none
O=c1cc(-c2ccc(O)c(O)c2)oc2cc(O[C@@H]3O[C@H](CO)[C@@H](O)[C@H](O)[C@H]3O)cc(O)c12	Dyrk1A ADPGlo 60 (no result: HSF-1 act, NPR1 activator, HSF1 inh, GC-B act) | ADP-Glo artifact inactive
CCOc1ccccc1C(=O)Nc1ccccc1C(N)=O	Dyrk1A ADPGlo 56 | ADP-Glo artifact inactive
Cc1c(C(=O)NCc2ccccc2CN2CCCC2)oc2ccccc12	none (no result: HSF-1 act, HSF1 inh)
O=C(CC(Nc1ccccc1)C(=O)O)c1ccccc1 (stereo unspecified)	none
COc1cccc(NC(=O)Nc2ccc3c(c2)N(C)C(=O)CS3)c1	Dyrk1A ADPGlo 50 | ADP-Glo artifact inactive
CCOC(=O)N1CCC(NCCNC(=O)c2ccccc2Cl)CC1	none
